Our source for the morphology score and SARS-CoV-2 infection rate values is the supplement of paper PMC13380429.

For assay [1], the system named is Vero E6 infected with SARS-CoV-2. As to the kind of experiment: morphology score (similarity to uninfected cells); higher = more like uninfected cells. Particulars: 24 h.
For assay [2] the test system is unchanged. As to the kind of experiment: SARS-CoV-2 infection rate relative to infected DMSO; higher = more infection, active = 60 or less. Particulars: 24 h.

Consider `O=C(c1cc(S(=O)(=O)Nc2ccccc2F)c(F)cc1Cl)N1CCN2CCC[C@@H]2C1` (10 µM), for which the morphology score in assay [1] was determined as 0.0625. In assay [2], the SARS-CoV-2 infection rate is 104% (inactive).

As for `Cc1ncc(NC(=O)c2ccc(CN3CCN(C)CC3)c(C(F)(F)F)c2)cc1Nc1nccc(-c2cccnc2)n1` [flumatinib] (10 µM), the morphology score in assay [1] was 0.306. Also, the SARS-CoV-2 infection rate in assay [2] is 25.5% (active).

As for `C=CCNC1=C2C[C@@H](C)C[C@H](OC)[C@H](O)[C@@H](C)/C=C(\C)[C@H](OC(N)=O)[C@@H](OC)/C=C\C=C(/C)C(=O)NC(=CC1=O)C2=O` [tanespimycin] (10 µM), the morphology score in assay [1] is -0.0472. Further, the SARS-CoV-2 infection rate in assay [2] is 114% (inactive).

The compound `O=S(=O)(O)NC1CCCCC1` [cyclamic-acid] (10 µM) registered a morphology score in assay [1] of 0.146. For the same compound, in assay [2], the SARS-CoV-2 infection rate was 87.5% (inactive).

Compound `CC=CC1=C(C(=O)O)N2C(=O)[C@@H](NC(=O)[C@H](N)c3ccc(O)cc3)[C@H]2SC1` (mixture of isomers) [cefprozil] (10 µM) returned a morphology score in assay [1] of 0.273. Also, the SARS-CoV-2 infection rate in assay [2] is 99% (inactive).

For `CCC(O)(CC(N)=O)c1ccccc1` (centres undefined) [3-hydroxy-3-phenylpentanamide] (10 µM), in assay [1], the morphology score turned out to be 0.0251. Further, in assay [2], the SARS-CoV-2 infection rate was 112% (inactive).

Regarding `CC(C)c1nc(CN(C)C(=O)N[C@H](C(=O)N[C@@H](Cc2ccccc2)C[C@H](O)[C@H](Cc2ccccc2)NC(=O)OCc2cncs2)C(C)C)cs1` [ritonavir] (10 µM), in assay [1], the morphology score was determined as 0.0318. Moreover, the SARS-CoV-2 infection rate in assay [2] is 104% (inactive).

The compound `O=C(O)c1ccc(-c2ccc3cc(O)c(C45CC6CC(CC(C6)C4)C5)cc3c2)cc1` (10 µM) gave a morphology score in assay [1] of -0.0522. The SARS-CoV-2 infection rate in assay [2] was 106% (inactive).

On to `CCN(CCCc1ccccc1)CCCc1ccccc1` [alverine] (10 µM), for which the morphology score in assay [1] was 0.397. Moreover, in assay [2], the SARS-CoV-2 infection rate was 62% (inactive).

As to `NC(=O)c1cccc2cn(-c3ccc([C@@H]4CCCNC4)cc3)nc12` [niraparib] (0.833333 µM), the morphology score in assay [1] was found to be 0.0643. Further, the SARS-CoV-2 infection rate in assay [2] is 102% (inactive).

The compound `CN(C)CCCN1c2ccccc2Sc2ccccc21` [promazine] (10 µM) had a morphology score in assay [1] of 0.41. Further, the SARS-CoV-2 infection rate in assay [2] is 91.5% (inactive).

As for `CCCNS(=O)(=O)Nc1ncnc(OCCOc2ncc(Br)cn2)c1-c1ccc(Br)cc1` [macitentan] (10 µM), in assay [1], the morphology score was -0.0952. For the same compound, the SARS-CoV-2 infection rate in assay [2] is 112% (inactive).

Turning to `O=c1c2ccccc2oc2ccccc12` [xanthone] (10 µM), the morphology score in assay [1] came to 0.219. Also, in assay [2], the SARS-CoV-2 infection rate was 104% (inactive).

In turn, `CCC(=O)N1CCN(c2ccc(-n3c(=O)ccc4cnc5ccc(-c6cnc7ccccc7c6)cc5c43)cc2C(F)(F)F)CC1` [torin-1] (10 µM) showed a morphology score in assay [1] of -0.0739. Also, in assay [2], the SARS-CoV-2 infection rate was 107% (inactive).

On to `CCCC[C@@H](C=O)NC(=O)[C@H](CC(C)C)NC(=O)OCc1ccccc1` [calpeptin] (10 µM), for which, in assay [1], the morphology score is 0.815. For the same compound, in assay [2], the SARS-CoV-2 infection rate was 12.5% (active).

Consider `C=CC(=O)Nc1ccc2ncnc(Nc3cccc(Br)c3)c2c1` (0.833333 µM), for which the morphology score in assay [1] amounted to 0.0618. In assay [2], the SARS-CoV-2 infection rate is 90% (inactive).

Compound `O=C(Nc1ccc(Oc2ccc(Cl)cn2)c(Cl)c1)c1ccccn1` (10 µM) gave a morphology score in assay [1] of 0.0983. Also, in assay [2], the SARS-CoV-2 infection rate is 102% (inactive).

On to `C#CCN(C)Cc1ccccc1` [pargyline] (10 µM), for which the morphology score in assay [1] amounted to 0.0803. Besides, the SARS-CoV-2 infection rate in assay [2] was 108% (inactive).

In turn, `COc1ccc(-c2cc(C(F)F)nn2-c2ccc(S(N)(=O)=O)cc2)cc1F` [deracoxib] (10 µM) registered a morphology score in assay [1] of 0.112. The SARS-CoV-2 infection rate in assay [2] was 112% (inactive).

In assay [1], `O=S1(=O)N[C@H]2CCCN2c2ccccc21` (10 µM) returned a morphology score of 0.0127. In addition, in assay [2], the SARS-CoV-2 infection rate was 104% (inactive).

Compound `CN/C(=N\S(=O)(=O)c1ccc(Cl)cc1)N1C[C@H](c2ccccc2)C(c2ccc(Cl)cc2)=N1` (racemic) (10 µM) displayed a morphology score in assay [1] of -0.133. In assay [2], the SARS-CoV-2 infection rate was 114% (inactive).

On to `O=C(c1ccc(-c2ccc(Cl)cc2)o1)N(Cc1ccccn1)c1ccc(N2CCNCC2)cc1` (0.833333 µM), for which, in assay [1], the morphology score was found to be 0.128. Further, in assay [2], the SARS-CoV-2 infection rate is 106% (inactive).
